# Assay outcomes from PubChem.
# Most compounds without a hit are left out; they make up all but 2.3% or so of the library.
# SENP6 block: inhibitors of human SENP6 protease; Q9GZR1; Recombinant SENP6 catalytic domain, aminoluciferin luminescence; inhibition, % at 10 µM; 330,000 tested, 1.8% active; AID 2599;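 active = inhibition above about 50% at the single tested dose, limit read from the data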;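 also: plate controls were DMSO wells with enzyme for no effect and DMSO wells lacking enzyme for full effect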
# SENP8 block-1: inhibitors of human SENP8 protease | recombinant SENP8, Nedd8 substrate fluorescence | inhibition, % at 20 µM | 360,000 tested, 0.64% active | Q96LD8; in the data active = inhibition mostly above about 40%, no sharp cut-off; inactive = mostly below about 27%
# HSP90 inh: blocks HSP90-mediated luciferase refolding in reticulocyte lysate; Rabbit reticulocyte lysate, luciferase refolding luminescence, 3 h; inhibition, % at 5.6 µM; 290,000 tested, 0.91% active;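 active = inhibition above the screen-wide mean plus 3 SD, computed separately per campaign, cut at about 16% in these data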;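 also: 0% = DMSO wells and 100% = 60 µM geldanamycin wells; inhibitors lower the luminescence because luciferase stays unfolded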
# LGR2 inh: blocks bursicon-induced cAMP signaling via Drosophila LGR2. AID 720647. inhibition, % at 9.99 µM. HEK293 LGR2, CRE-luciferase, bursicon-stimulated, 4 h. 380,000 tested, 0.35% active;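 active = drop in luminescence signal, shown as inhibition above about 50% in the replicate tests, limit read from the data, passing the limit was not always enough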;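 also: agonist challenge used bursicon conditioned medium at about half maximal strength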
# SENP8 block-2: blocks the human protease SENP8. Q96LD8. purified SENP8, Z-RLRGG-aminoluciferin cleavage, luminescence. inhibition, % at 10 µM. 330,000 tested, 1.2% active. AID 2540; in the data active = inhibition above about 50%
# SENP7 block: blocks the human protease SENP7; Q9BQF6; recombinant SENP7, Z-RLRGG-aminoluciferin luminescence, 40 min; inhibition, % at 5 µM; 330,000 tested, 1.5% active; AID 434973;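 active = inhibition above about 50% at the single test dose, limit read from the data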;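 also: plate controls were DMSO with enzyme for no effect and no enzyme buffer wells for full effect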
# HSP90 confirm: HSP90 inhibition, confirmation assay; shares compounds with HSP90 inh; inhibition, % at 5.9 µM; 2,300 tested, 64% active; AID 1846; rabbit reticulocyte lysate, luciferase refolding luminescence, 3 h; in the data active = inhibition above about 18%;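 also: 0% = vehicle wells and 100% = reference inhibitor wells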
# luciferase ctr: counter-screen for HSP90 inhibitors: inhibitors of firefly luciferase; shares compounds with HSP90 inh; purified native firefly luciferase, luminescence; inhibition, % at 5.9 µM; 2,300 tested, 48% active; AID 1847;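 active = inhibition above the mean inhibition of all tested sample wells plus 3 SD, cut at about 10% in these data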;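 also: 0% = DMSO with luciferase and 100% = wells lacking luciferase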
# Target sequence (P08659 whole entry, looked up): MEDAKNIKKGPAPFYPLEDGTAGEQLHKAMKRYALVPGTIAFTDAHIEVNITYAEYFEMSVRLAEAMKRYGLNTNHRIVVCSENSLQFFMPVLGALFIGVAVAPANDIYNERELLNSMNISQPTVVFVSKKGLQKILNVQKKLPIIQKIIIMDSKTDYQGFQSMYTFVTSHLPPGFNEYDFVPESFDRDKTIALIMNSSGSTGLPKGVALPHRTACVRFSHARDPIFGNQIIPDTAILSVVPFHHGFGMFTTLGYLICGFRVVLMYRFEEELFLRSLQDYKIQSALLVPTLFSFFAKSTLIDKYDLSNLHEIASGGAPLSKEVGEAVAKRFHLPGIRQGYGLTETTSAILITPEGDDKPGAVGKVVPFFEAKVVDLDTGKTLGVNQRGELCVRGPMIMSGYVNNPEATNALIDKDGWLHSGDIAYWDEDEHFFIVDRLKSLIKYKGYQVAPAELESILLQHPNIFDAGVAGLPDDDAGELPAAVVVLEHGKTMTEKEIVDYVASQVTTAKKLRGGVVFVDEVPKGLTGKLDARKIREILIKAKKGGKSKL
# * = called active by the depositor; . = no result given.
SMILES,SENP6 block,SENP8 block-1,HSP90 inh,LGR2 inh,SENP8 block-2,SENP7 block,HSP90 confirm,luciferase ctr
CC1CCN(c2nc3ccc(C(=O)N4CCN(Cc5ccccc5)CC4)cc3s2)CC1,-5.5,-27.9,69.8*,14.5,-3.6,-1.4,65.4*,10.1*
Fc1cccc(F)c1/C=N/Nc1ccccn1,36.1,13.3,-1.2,-40.2,22.6,26.1,.,.
Cc1noc(C)c1NC(=O)Nc1cccc2c1O[C@H](CN(C)Cc1ccc(C(F)(F)F)cc1)[C@H](C)CN([C@@H](C)CO)C2=O,.,.,.,14.9,.,.,.,.
CCOc1ccc(Nc2nc(N)c3ccccc3n2)cc1,95.7*,-12.7,59.7*,95.8*,96.2*,101.1*,74.2*,61.0*
CC(=O)N(C)C[C@H]1Oc2ncc(-c3cncnc3)cc2C(=O)N([C@@H](C)CO)C[C@@H]1C,.,.,.,-5.6,.,.,.,.
COc1cccc(Sc2nc(-c3ccccc3)ncc2S(C)(=O)=O)c1,7.0,5.1,26.5*,-75.4,1.0,5.2,14.7,14.2*
Cc1cc(C(=O)Cn2nc(C(=O)O)c3ccccc3c2=O)c(C)n1CC(F)(F)F,-9.2,2.1,25.8*,-75.9,-14.4,-2.0,44.5*,-21.7
CC(C)(C)c1ccc(-c2conc2N)cc1,30.6,13.9,69.2*,.,7.2,17.8,-5.5,-14.0
Cc1cc(C)n(-c2cc(N3CCN(S(=O)(=O)c4ccc5ccccc5c4)CC3)ccc2[N+](=O)[O-])n1,-0.6,29.6,7.8,.,-1.3,1.8,.,.
COc1cc(OC)cc(C(=O)c2c(C)c(C#N)c3ccccn23)c1,7.3,7.0,2.1,-1.2,-1.4,-4.5,.,.
Cn1nc(C(=O)Nc2ccc(Cl)cc2)cc1C(=O)Nc1ccc(Cl)cc1,5.1,-44.1,-0.3,-5.3,5.2,0.3,.,.
COC(=O)c1ccc2nc(NC(=O)C(C)(C)C)sc2c1,22.7,0.6,66.8*,64.3*,3.3,22.5,77.8*,73.5*
C=CCc1ccc(OCCn2cccc2C=O)c(OC)c1,-6.5,5.0,23.2*,-54.4,-7.1,9.2,34.9*,-18.3
c1coc(CNc2nc(-c3cccs3)cs2)c1,9.9,0.3,17.6*,1.7,-1.6,-3.5,7.4,-26.0
O=C(C[C@H]1CC[C@H]2NC[C@H](O)COC[C@@H]2O1)NCCN1CCCC1,.,.,.,1.1,.,.,.,.
CC(Oc1ccc2ccccc2c1)C(=O)N/N=C/c1cccnc1 (stereo not drawn),-9.2,7.2,-3.6,24.3,1.7,-3.1,.,.
Cc1c(/C=N/Nc2ccc(C(=O)O)cc2)c2ccccc2n1C,3.9,-397.6,41.6*,-17.1,2.5,9.6,37.7*,26.5*
CC(=O)Nc1ccc(NC(=S)NC(=O)c2oc3ccccc3c2C)cc1,12.9,15.5,0.8,-12.6,8.0,4.1,.,.
CCN(CC)c1ccc(C2Nc3cccc4cccc(c34)N2)cc1,10.3,-23.0,57.0*,14.1,-18.1,14.2,1.7,-6.8
O=C(Nc1ncc([N+](=O)[O-])s1)c1cccc([N+](=O)[O-])c1,96.1*,29.2,16.4*,-29.0,97.3*,100.7*,59.8*,34.4*
O=C(C(c1ccccc1)c1ccccc1)N1CCOCC1,-18.4,20.8,47.4*,.,-2.3,-8.0,-4.0,-7.3
CN(C)c1ccc(Nc2nc(N)c3ccccc3n2)cc1,95.7*,12.8,70.5*,89.3*,94.6*,98.9*,92.1*,78.3*
N#C/C(=C\Nc1ccc2c(c1)OCCO2)c1nc(-c2ccccc2)cs1,-5.5,-50.7,-0.9,-16.1,-4.4,-11.8,.,.
CC(=O)N1/C(=C/c2ccc(N(C)C)cc2)C(=O)c2ccccc21,.,-18.3,18.3*,75.0*,.,.,5.5,-12.9
Nc1cc2nsnc2cc1Br,95.5*,92.9*,24.7*,.,97.2*,95.1*,14.0,-4.7
SMILES,SENP6 block,SENP8 block-1,HSP90 inh,LGR2 inh,SENP8 block-2,SENP7 block,HSP90 confirm,luciferase ctr
CCCNC(=O)[C@H]1[C@H](CO)[C@H]2Cn3c(ccc(C4=CCCC4)c3=O)[C@@H]1N2C(=O)CC1CC1,.,.,.,4.9,.,.,.,.
CCOC(=O)c1[nH]cc(-c2ccccc2)c1N1CCOCC1,-15.8,21.1,18.1*,.,-1.0,4.3,0.3,-1.9
O=C(NCC1CCCO1)c1coc2nc3ccccc3nc12 (stereo not drawn),6.8,-494.7,0.7,.,9.8,8.3,.,.
CC(C)(C)NC(=S)Nc1ccc(Br)cc1,-11.5,8.8,1.4,.,-0.9,-3.8,.,.
O=C(Nc1cccc(Cl)c1)c1ccccc1,48.9,8.4,.,-66.7,41.6,47.5,.,.
O=C(C[C@@H]1CC[C@@H](NC(=O)c2ccc(F)cc2)[C@H](CO)O1)NCc1ccncn1,.,.,.,2.4,.,.,.,.
CSc1nc2ccc(NC(=O)c3ccc(=O)[nH]c3)cc2s1,6.3,-4.2,1.8,-4.2,-7.6,6.0,.,.
O=C(/C=C/c1ccc([N+](=O)[O-])cc1)c1cccs1,-10.8,20.5,-0.3,-15.6,-6.6,-7.0,.,.
COc1cc2c(C#N)c(N3CCOCC3)nc(N)c2c(N)n1,5.0,-399.2,4.2,.,-1.2,21.1,.,.
COC(=O)c1cc(=O)n(-c2ccccc2)c(=Nc2ccccc2)s1,-1.7,13.4,1.9,.,6.0,-4.6,.,.
C[C@H]1CN([C@@H](C)CO)C(=O)c2cccc(NC(=O)CCCCCC(=O)Nc3ccccc3N)c2O[C@@H]1CN(C)C(=O)Nc1ccc(C(F)(F)F)cc1,.,.,.,-0.5,.,.,.,.
O=C(NC(=O)c1ccccc1)Nc1ccccn1,98.8*,2.6,74.1*,88.6*,93.6*,99.8*,93.0*,85.6*
Cc1ccc(-n2nc3c(c2NC(=O)c2cccs2)CS(=O)(=O)C3)c(C)c1,-7.9,12.0,86.4*,8.5,-9.7,-14.8,-1.9,-1.0
C[C@H]1CCCCO[C@@H](CN(C)Cc2ccccc2)[C@@H](C)CN([C@@H](C)CO)C(=O)c2cc(NS(=O)(=O)c3cccs3)ccc2O1,.,.,.,-3.3,.,.,.,.
COc1cc(C2NC(=O)NC(c3ccccc3)=C2C(C)=O)c(Br)c(Br)c1O (stereo not drawn),4.0,16.3,17.9*,3.9,-7.0,-8.4,-0.5,-2.3
CCOC(=O)c1csc(COc2ccc(OC)cc2)n1,22.1,6.9,20.3*,-31.7,13.9,6.5,51.9*,-13.1
COc1ccccc1Nc1nn2c(=O)c3ccc(C(=O)NCc4cccnc4)cc3nc2s1,-1.6,-173.1,20.1*,.,9.7,2.4,37.8*,-1.8
COC(=O)c1ccc2nc(Nc3nc4ccc(F)cc4s3)sc2c1,.,-443.1,83.2*,.,.,.,89.6*,81.2*
CN(C)c1ccc(C(=S)Nc2ccccc2)cc1,26.4,-180.5,56.8*,.,6.5,13.7,64.7*,-4.6
CCOCCCNS(=O)(=O)c1ccccc1,-11.6,13.4,2.5,.,-10.0,-1.4,.,.
Cc1c(C(=O)Nc2cnccn2)oc2ccccc12,24.4,4.7,-2.5,-48.1,-13.2,3.0,.,.
